SARS PLP yeast – qHTS of Yeast-based Assay for SARS-CoV PLP; S. cerevisiae expressing SARS-CoV PLpro, growth rescue; Potency, µM (series often up to 32.9 µM), hits mostly activators; actives 0.19% (n = 330,000); calls by dose curve; note: nearly all actives have a fitted effect of over 55% in size
Pf growth 96h – Primary qHTS for delayed death inhibitors of the malarial parasite plastid, 96 hour incubation; P. falciparum luciferase reporter growth, 96 h; Potency, µM (highest dose often 28.7 µM), actives largely listed as inhibitors; actives 6.9% (n = 320,000); AID 504834, 2011
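Plates of compound plus infected erythrocytes (2% hematocrit, 0.05% parasitemia final) incubate 96 hours, 37 C, 5% CO2. Detection reagent added; reduced luminescence from the parasites' luciferase reporter flags inhibition.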
Sm TGR inh – qHTS Assay for the Inhibitors of Schistosoma Mansoni Peroxiredoxins | actives 3% (n = 360,000) | purified TGR, DTNB reduction, TNB absorbance 405 nm | Potency, µM (titrated, usually from 114 µM), usual class: inhibitors | Schistosoma mansoni thioredoxin glutathione reductase (TGR), Q962Y6; note: nearly all actives have a fitted effect of over 60% in size
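TGR 20 nM + NADPH 100 uM (dispensed conc.), cpd preinc 15 min RT; start with NADPH (500 uM addition) then DTNB (15 mM addition). Kinetic TNB absorbance, 405 nm filter. Four-parameter Hill fit across titration.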
HCV inhibitor – qHTS Assay for Inhibitors of Hepatitis C Virus (HCV). Huh7.5.1 HCVcc-Cre infection, luciferase reporter, 44 h. AID 651820, 2012. Potency, µM (highest dose often 41.8 µM), actives largely listed as inhibitors. actives 3.4% (n = 340,000)
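Whole-lifecycle infectious HCVcc-Cre system; cells 1,000/well, compound then virus (~0.5 moi) added 4 h after plating, 44 h culture. Luciferase read 15 sec following 15 min substrate incubation, room temp.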
HCMV inh – qHTS Assay for inhibitors of the human cytomegalovirus (HCMV) | HFF cells, HCMV-luciferase reporter, 72 h; hits give low values | activity change, negative = inhibition, % at 57.5 µM | actives 4.5% (n = 410,000) | AID 1259415, 2018; in the data active = activity change below about -60%; inconclusive = no clear call, values can overlap the other calls; inactive = above about -39%
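Luciferase read-out from HCMV-luciferase-infected HFFs (MOI 1 PFU/cell) 72 h post infection at 37C; compounds added after 16 h cell attachment; activity normalized between buffer-only basal and Salinomycin (10uM) inhibitor controls.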
Pf growth 48h – Primary qHTS for delayed death inhibitors of the malarial parasite plastid, 48 hour incubation; Potency, µM (top dose mostly 28.7 µM), actives largely listed as inhibitors; AID 504832, 2011; P. falciparum luciferase growth in erythrocytes, 48 h; actives 5.9% (n = 310,000)
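A one-generation exposure of luciferase-tagged malaria parasites in RPMI 1640/Albumax erythrocyte culture, 37 C and 5% CO2. Inhibition is inferred from decreased luminescence after adding detection reagent.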
HCV inh confirm – qHTS Assay for Inhibitors of Hepatitis C Virus (HCV): Confirmation Assay for Cherry-picked Compounds; shares compounds with HCV inhibitor; HCVcc-Cre infectious virus cell assay, luciferase, inhibition; Potency, µM (series often up to 41.8 µM), hits mostly inhibitors; actives 78% (n = 640); note: nearly all actives have a fitted effect of over 80% in size
HCV host tox – qHTS Assay for Inhibitors of Hepatitis C Virus (HCV): Cytotoxicity Counterscreen for Cherry-picked Compounds | HCV host cell line cytotoxicity counterscreen | AID 720576, 2013 | actives 22% (n = 640) | Potency, µM (series often up to 41.8 µM), most hits filed as inhibitors | shares compounds with HCV inhibitor;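 note: 44 h compound exposure; nearly all actives have a fitted effect of over 55% in size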
Of the large screens only hits and unclear results are named; the others gave an inactive call (follow-up assays come after a bar, where shown). A selection: hits, their analogues and other compounds. The true share with any hit is near 15%. Unless noted, calls come from the whole dose curve; as a rule, active = well fitted curve in the direction sought with a large enough effect; inconclusive = small, poorly fitted or top-dose-only effect, or another doubt; inactive = no such curve, though single readings can be large; an effect the other way counts as inactive or inconclusive.

CC(=O)c1ccc(-c2c(CCO)sc3ccccc23)cc1	none (no result: SARS PLP yeast, Pf growth 96h, Sm TGR inh, HCV inhibitor, Pf growth 48h)
COc1ccc(S(=O)(=O)n2ccc(-c3ccc(OCCN(C)c4ccccn4)cc3)n2)cc1	Pf growth 96h 10µM, HCV inhibitor 6.3µM, HCMV inh inconclusive, Pf growth 48h 4.7µM | HCV inh confirm 7µM | HCV host tox inconclusive
COc1ccc(S(=O)(=O)N2CCN(C(=O)c3cc(-c4ccc(C)cc4)n[nH]3)CC2)cc1	HCV inhibitor inconclusive, HCMV inh inconclusive, Pf growth 48h inconclusive
Cc1cccc(C(=O)N=c2c(C#N)cc3c(=O)n4cccc(C)c4nc3n2Cc2ccco2)c1	Pf growth 96h 13µM, Sm TGR inh 45µM, HCV inhibitor 5.6µM (no result: Pf growth 48h) | HCV inh confirm 4µM | HCV host tox inactive
Cc1c(OC(C)C(=O)NCc2ccccn2)ccc2c3c(c(=O)oc12)CCC3 (configuration not stated)	Pf growth 96h inconclusive, HCV inhibitor inconclusive, Pf growth 48h inconclusive
CC(C)[C@H]1COCCS(=O)(=O)N1Cc1cccc(Cl)c1	Pf growth 96h inconclusive
CCOC(=O)C1CCN(C(=O)CN(C)S(=O)(=O)c2cc(C)ccc2OC)CC1	Pf growth 96h inconclusive
COc1cc(-c2nnc(-c3ccccc3)o2)cc(OC)c1OC	Pf growth 96h inconclusive, HCV inhibitor inconclusive, Pf growth 48h inconclusive | HCV inh confirm 14µM | HCV host tox inactive
COc1ccc(C2=Nc3ccccc3N(C(=O)c3ccc4ncccc4c3)C2C(=O)NC(C)(C)C)cc1 (configuration not stated)	none (no result: SARS PLP yeast, Pf growth 96h, Sm TGR inh, HCV inhibitor, Pf growth 48h)
Oc1ccccc1N=Nc1nc(-c2ccccc2)c(-c2ccccc2)[nH]1	Pf growth 96h 2.1µM, HCV inhibitor 3.5µM, HCMV inh -107 (no result: Pf growth 48h) | HCV inh confirm 7.9µM | HCV host tox inactive
COc1ccc(CCC(C)NC(=O)Cc2ccc(OC)c(OC)c2)c(OC)c1 (configuration not stated)	HCV inhibitor 7.1µM | HCV inh confirm 11µM | HCV host tox inconclusive
Cc1ccccc1NC(=O)CSc1nc2ccccc2c(=O)n1C	HCV inhibitor 3.2µM | HCV inh confirm 8.9µM | HCV host tox 14µM
CC(C)(c1cc(Cl)c(O)c(CN2CCOCC2)c1)c1cc(Cl)c(O)c(CN2CCOCC2)c1	HCV inhibitor 3.2µM (no result: SARS PLP yeast, Pf growth 96h, Sm TGR inh, Pf growth 48h) | HCV inh confirm 6.3µM | HCV host tox inactive
CN1CCN(S(=O)(=O)c2ccc(N(C)Cc3ccc(C(F)(F)F)cc3)c([N+](=O)[O-])c2)CC1	Pf growth 96h inconclusive, HCV inhibitor 3.2µM, HCMV inh inconclusive, Pf growth 48h 10µM | HCV inh confirm 14µM | HCV host tox 28µM
CCCN(Cc1cccs1)C(=O)Nc1cc(Cl)ccc1C	none (no result: SARS PLP yeast, Pf growth 96h, HCV inhibitor, Pf growth 48h)
Cn1c(SCC(=O)Nc2ccccc2F)nc2c(c1=O)SCC2	HCV inhibitor 6.3µM, Pf growth 48h inconclusive | HCV inh confirm 22µM | HCV host tox inactive
Cc1ccc(S(=O)(=O)N(C)C)cc1-n1c(SCC(=O)Nc2ccc(F)cc2Cl)nc2ccccc2c1=O	Pf growth 96h inconclusive, HCV inhibitor 1.3µM, Pf growth 48h 13µM | HCV inh confirm 14µM | HCV host tox inactive

Source: PubChem BioAssay
